Source: PubChem BioAssay AID876 (University of Pittsburgh Molecular Library Screening Center, 2007)
The list shows a part of the results. Values without a mark were called inactive. No rule for the calls is given here.

assay: redox cycling hydrogen peroxide generation, dose response, artefact control for Plk1 PBD inhibitor project, biochemical (AID 876); conditions: redox cycling H2O2 generation, DTT, counter-screen

Structure (SMILES)	EC50 [µM]
Oc1ccc2ccc3cccc[n+]3c2c1	> 50
CCOC(=O)c1cc2n(c1N)-c1ccccc1C2=O	> 50
O=C(NCCc1ccccc1)/C(=C\c1ccc([N+](=O)[O-])cc1)NC(=O)c1ccccc1	> 50
CC1(C)CC(=O)C=C(NCc2ccncc2)C1	> 50
COc1ccc(Nc2oc(-c3ccccc3Cl)nc2C#N)cc1	> 50
